Most compounds without a hit are left out; they make up all but 2.2% or so of the library.
PvdQ acylase: P. aeruginosa PvdQ acylase inhibitors, primary screen, biochemical, fluorescence, plate reader and imaging, single point; inhibition, % at 10 µM; PvdQ acylase [Pseudomonas aeruginosa LESB58]; 340,000 compounds, 0.063% hits; purified PvdQ acylase; AID 488965, 2010; in the data active = inhibition above about 30%, passing the limit was not always enough;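 also: 0% = vehicle neutral wells and 100% = reference inhibitor wells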
C2C12 statin: suppressors of statin myotoxicity in C2C12 myotubes, primary screen, cell-based, single point, plate reader. C2C12 myotubes + simvastatin, ATP luminescence, 48 h; scaled: DMSO 0, geranylgeraniol control 100. rescue of ATP level, % at 7.49 µM. 330,000 compounds, 0.78% hits;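 active = mean ATP rescue above about 67%, or every replicate alone reaching that limit, limit read from the data, passing the limit was not always enough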;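 also: myotubes were challenged with 10 µM simvastatin during compound exposure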
miR122 inh: miR-122 Renilla sensor signal increase in Huh7, primary screen, miR-122 inhibitor project, cell-based, single point, plate reader. Huh7 miR-122 Renilla luciferase sensor, 48 h; neutral wells = 0, positive control = 100. activation (reporter increase), % at 12.5 µM. 340,000 compounds, 0.3% hits;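 active = mean replicate activation score at least 90 and every replicate individually at or above 90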;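 also: higher luciferase means less miR-122 activity so hits act as miR-122 inhibitors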
PGC1a acetyl inh: inhibitors of PGC1a acetylation signal, primary screen, cell-based, U2OS, AlphaScreen, inhibitor mode | 350,000 compounds, 0.17% hits | inhibition, % at 15.6 µM | AlphaScreen anti-acetyl-lysine; with virally co-expressed GCN5 acetyltransferase | AID 651687, 2012;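 active = every replicate shows inhibition of at least 40%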;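 also: 0% = neutral control wells and 100% = positive control wells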
DENV2 CPE: inhibitors of DENV2 cytopathic effect, primary screen, cell-based, plate reader, single concentration. CPE inhibition, % at 9.99 µM. 350,000 compounds, 1.7% hits. AID 651640, 2012. DENV2-infected cells, cytopathic effect rescue; in the data active = CPE inhibition above about 20%, passing the limit was not always enough; tested in BHK-21 cells;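 also: 0% = median of neutral control wells and 100% = median of positive control wells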
* = called active by the depositor; ? = inconclusive; . = no result shown; ! = not active in a repeat; [ ] = dose if it differs, or a comment.

SMILES	PvdQ acylase	C2C12 statin	miR122 inh	PGC1a acetyl inh	DENV2 CPE
C[C@H](CO)N1C[C@H](C)[C@H](CN(C)C(=O)Nc2ccc(F)cc2)Oc2ccc(NC(=O)CCCCCC(=O)Nc3ccccc3N)cc2C1=O	.	.	.	-22	5
C[C@H](CO)N1C[C@H](C)[C@@H](CN(C)C(=O)Nc2ccccc2)Oc2ccc(NS(=O)(=O)c3ccc(Cl)cc3)cc2CC1=O	.	4	-4[16.7 µM]	3	58*
C[C@@H]1CN([C@H](C)CO)C(=O)c2cc(-c3cccnc3)cnc2O[C@@H]1CN(C)C	.	-1	-4[16.7 µM]	4	18
O=C(COC(=O)C1CC(=O)N(Cc2ccco2)C1)Nc1ccc(F)cc1F (stereo not given)	-10	6	.	.	74*
Cc1[nH]c2ccccc2c1/C=N/NC(=O)c1cc(-c2ccccc2)n[nH]1	-11	.	-5	-5	?
Cc1csc(=O)n1CCC(=O)OCC(=O)Nc1cc([N+](=O)[O-])ccc1Cl	-12	-1	-7	-9	37*
COc1ccc(S(=O)(=O)NCCC(=O)NCc2ccc(F)cc2)cc1	-15	-12	0	80*	.
Cc1noc(C)c1NC(=O)Nc1ccc2c(c1)C(=O)N([C@@H](C)CO)C[C@@H](C)[C@H](CN(C)C(=O)Nc1ccc(F)cc1)O2	.	-41	1[16.7 µM]	-3	-5
Cc1ccc(S(=O)(=O)N(C)C[C@@H]2OCCCC[C@H](C)Oc3ccc(NC(=O)Nc4ccc(C(F)(F)F)cc4)cc3C(=O)N([C@@H](C)CO)C[C@H]2C)cc1	.	.	-1[16.7 µM]	2	23*
C[C@@H](NC(=O)C[C@@H]1CC[C@H]2[C@@H](COC[C@H](O)CN2C(=O)Nc2cc(Cl)cc(Cl)c2)O1)c1ccccc1	.	-2	-9[16.7 µM]	-10	40*
Cc1c(C#N)c(O)n(CCO)c(=O)c1N=Nc1ccc(S(N)(=O)=O)cc1	2	-1	-22	.	45*
C[C@@H]1CN([C@@H](C)CO)C(=O)c2cc(NC(=O)NC3CCCCC3)ccc2O[C@@H](C)CCCCO[C@H]1CN(C)Cc1ccc2c(c1)OCO2	.	.	-4[16.7 µM]	-2	45*
CCN(CC)c1nc(C#N)cc(-c2ccc(OC)cc2)n1	-7	109*	13	-22	.
CN1C(=O)c2cc(NC(=O)C3CCCCC3)ccc2OC[C@@H]2O[C@@H](CC(=O)NCc3ccccc3F)CC[C@H]21	.	4	20[16.7 µM]	0	0
CCCNC(=O)Nc1ccc2c(c1)C(=O)N(C)C[C@@H](OC)[C@H](C)CN(Cc1ccc(-c3ccccn3)cc1)[C@H](C)CO2	.	12	.	12	9
Cc1ccc(-c2cnc(C3CC3)o2)cc1S(=O)(=O)Nc1ccccc1	3	-37	334*	-10	.
O=C(C[C@@H]1C=C[C@@H](NC(=O)C2CC2)[C@@H](CO)O1)NCC1CC1	.	-4	.	-3	0
NCCCC[C@@H]1NC(=O)[C@H](CCC(=O)O)NC(=O)c2cc([N+](=O)[O-])cc(I)c2OCC[C@@H](C(N)=O)NC1=O	-1	-3	.	.	.
COc1ccccc1NC(=O)N1CCCCN2[C@H](CO)[C@H](c3ccc(C#Cc4ccccc4)cc3)[C@@H]2C1	.	.	12[16.7 µM]	2	25*
O=C1NC(c2ccccc2)=CC(c2ccccc2O)N1 (stereo not given)	-14	2	.	.	145*
O=C(c1ccc(F)cc1)N1CC(=O)N2[C@H](C1)[C@H](c1ccc(C3=CCCC3)cc1)[C@@H]2CO	.	.	.	7	53*
CCCNC(=O)N1C[C@H](O)COC[C@@H]2O[C@@H](CC(=O)N[C@H]3CCN(Cc4ccccc4)C3)CC[C@H]21	.	0	-6[16.7 µM]	1	1
C[C@@H]1CCCCO[C@H](CN(C)S(=O)(=O)c2cccs2)[C@H](C)CN([C@@H](C)CO)C(=O)c2cc(NS(=O)(=O)c3ccc(F)cc3)ccc2O1	.	.	-7[16.7 µM]	-11	7
CCN(c1ccccc1)S(=O)(=O)c1ccc(OC)c(NC(=O)Cc2ccc(F)cc2)c1	-10	-18	23	?	7
Cc1ccc(-c2nc(NC(=O)c3cc(C(C)(C)C)nn3C)sc2C)cc1Cl	-12	-41	3	.	55*
SMILES	PvdQ acylase	C2C12 statin	miR122 inh	PGC1a acetyl inh	DENV2 CPE
O=C(Nc1ncc([N+](=O)[O-])s1)c1cccc([N+](=O)[O-])c1	39*	-116	-7	.	-2
Cc1ccc(S(=O)(=O)Nc2ccc3c(c2)CC(=O)N([C@@H](C)CO)C[C@H](C)[C@@H](CN(C)Cc2ccc(Oc4ccccc4)cc2)O3)cc1	.	50	-12[16.7 µM]	9	-27
O=C(Cc1cccnc1)N1CC(=O)N2[C@H](C1)[C@H](c1ccc(C3=CCCC3)cc1)[C@@H]2CO	.	.	.	23	36*
C[C@@H]1CN([C@@H](C)CO)C(=O)c2cc(C#CCN(C)C)cnc2O[C@@H]1CN(C)Cc1ccc(F)cc1	.	-12	-2[16.7 µM]	2	-2
Cc1ccc(Sc2ncnc3onc(C)c23)cc1	-11	98*	3	17	.
C[C@@H]1CCCCO[C@H](CN(C)S(=O)(=O)c2ccccc2)[C@H](C)CN([C@@H](C)CO)C(=O)c2cc(NC(=O)Nc3ccc(C(F)(F)F)cc3)ccc2O1	.	.	1[16.7 µM]	3	23*
CCS(=O)(=O)N1CCCCN2[C@H](CO)[C@@H](c3ccc(C#CC(C)(C)O)cc3)[C@H]2C1	.	.	-2[16.7 µM]	2	22*
O=C(c1cccnc1)N1C[C@H]2[C@@H](c3ccccc31)[C@@H](CO)N2Cc1ccc2c(c1)OCO2	.	1	14[16.7 µM]	-6	26*
O=C(C1CC1)N1CC(=O)N2[C@@H](CO)[C@H](c3ccc(C#CCc4ccccc4)cc3)[C@@H]2C1	.	.	.	-5	45*
COc1cccc(CNC(=O)C2CCCN(S(=O)(=O)c3c(C)n[nH]c3C)C2)c1 (stereo not given)	1	75*	0	10	.
COc1ccc(S(=O)(=O)Nc2ccc3c(c2)OCCO3)cc1Cl	-15	114*	46	-1	.
Cc1ccc(S(=O)(=O)Nc2cccc3c2O[C@H](CN(C)S(=O)(=O)c2cccs2)[C@@H](C)CN([C@@H](C)CO)C3=O)cc1	.	-6	-1[16.7 µM]	-2	63*
CCCNC(=O)N1[C@H](CO)[C@H](c2ccc(C3=CCCCC3)cc2)[C@H]1CNC(C)C	.	.	.	.	-1
C=CCn1c(=O)c2c(nc3n2CC(C)CN3c2cccc(OC)c2)n(C)c1=O (stereo not given)	-13	120*	1	3	-12
N#C[C@H]1[C@H](c2ccc(C#CC3CCCC3)cc2)[C@H](CO)N1S(=O)(=O)c1ccccc1	.	-3	.	0	1
C[C@H](CO)N1C[C@H](C)[C@@H](CN(C)Cc2ccc(Oc3ccccc3)cc2)Oc2ccc(NC(=O)Cn3cnnn3)cc2CC1=O	.	?	1[16.7 µM]	-3	105*
COc1ccc2c3c([nH]c2c1)[C@@H](CO)NCC31CCN(Cc2ccc(F)cc2)CC1	.	.	.	5	24*
C[C@@H]1CCCCO[C@@H](CN(C)C(=O)c2ccncc2)[C@@H](C)CN([C@H](C)CO)C(=O)c2cc(NC(=O)CCCCCC(=O)Nc3ccccc3N)ccc2O1	.	.	11[16.7 µM]	99*	-12
CC(C)NC(=O)N1[C@@H]2CNC[C@H]1C2c1ccc(-c2ccc(C#N)cc2)cc1 (stereo not given in full)	.	.	.	10	1

Screening data: PubChem, Broad Institute
